According to PubChem BioAssay AID2653 (National Center for Advancing Translational Sciences (NCATS), 2010):
Inconclusive results are not listed. Calls of active or inactive are those of the source. The call rests on the fitted dose curve; in most records, active means well fitted curve in the direction sought with a large enough effect; inconclusive means small, poorly fitted or top-dose-only effect, or another doubt; inactive means no such curve, though single readings can be large or run the other way.

Assay: Secondary Assay for Activators of Human Pyruvate Kinase M2 isoform - Cell Titer Glo Cytotoxicity for Probe SAR
Conditions: HeLa viability, CellTiter-Glo ATP luminescence, 24 h; series mostly up to 58.2 µM
Protocol: NIH Chemical Genomics Center [NCGC]
Matthew G. Vander Heiden, M.D., Ph.D. [Harvard Medical School, 77 Avenue Louis Pasteur, Boston, MA 02115]
We have identified a series of activators of the M2 isoform of human pyruvate kinase. The assay described here examines the cytotoxicity of these compounds by measuring the total ATP content of Hela cells after 24 hrs of exposure to compound.
500 Hela cells/ 4ul in media (DMEM with high glucose, 10% FBS, 1x Pen Strep, 1x NEAA) were dispensed into a white solid 1536-microwell plate with a Thermo Multidrop. The plates were incubated at 37 degrees Celsius for 24 hours. The cells were then treated with compounds using the Kalypsys pin tool, delivering 23 nl of test compounds and the control doxorubicin. The plates were then incubated for an additional 24 hours at 37 degrees C after which 4 ul of Promega Cell-Titer Glo was dispensed using the Thermo Multidrop. The plates were incubated at room temperature for 10 min before reading luminescence on the Perkin Elmer ViewLux with images collected with 2x binning and a 5 sec exposure time.

Row | SMILES | outcome
1 | O=C1c2ccccc2C(=O)N1Cc1ccccn1 | inactive
2 | Cc1ccc(N2C(=O)c3ccccc3C2=O)c(C)c1 | inactive
3 | O=C1c2ccccc2C(=O)N1c1ccc(Cl)cc1 | inactive
4 | O=S1(=O)N=C(Oc2ccccc2Cl)c2ccccc21 | inactive
5 | Cc1ccc(NS(=O)(=O)c2cccc(C(=O)O)c2)cc1C | inactive
6 | Cc1ccc(Nc2c(-c3ccsc3)nc3c(C)cccn23)cc1 | inactive
7 | O=C1c2ccccc2C(=O)N1Cc1ccncc1 | inactive
8 | O=C1c2ccccc2C(=O)N1c1cccc2ccncc12 | inactive
9 | Cc1ccn2c(NC3CCCCC3)c(-c3ccc(C)o3)nc2c1 | inactive
10 | Cc1ccc(NS(=O)(=O)c2ccc(N3CCCC3=O)cc2)cc1C | inactive
11 | Cc1ccc(NS(=O)(=O)c2cc3c(cc2F)NC(=O)CC3)cc1C | inactive
12 | Cc1ccccc1Nc1c(-c2ccc(Cl)s2)nc2ccccn12 | inactive
13 | O=C1c2ccccc2C(=O)N1c1cccc2cccnc12 | inactive
14 | O=C1c2ccccc2C(=O)N1c1ccc2ncccc2c1 | inactive
15 | Cc1ccc(NS(=O)(=O)c2ccc3c(c2)CC(=O)N3C)cc1C | inactive
16 | COc1ccc(OC2=NS(=O)(=O)c3ccccc32)cc1 | inactive
17 | Cc1ccc(Nc2c(-c3ccc(C)s3)nc3ccccn23)cc1 | inactive
18 | O=C1c2ccccc2C(=O)N1Cc1cccnc1 | inactive
19 | COc1cccc(N2C(=O)c3ccccc3C2=O)c1 | inactive
20 | O=C1c2ccccc2C(=O)N1c1ncccc1O | inactive

Row | SMILES | outcome
21 | COc1cccc(N2C(=O)c3ccccc3C2=O)n1 | inactive
22 | COc1ccc(-c2nc3ccccn3c2Nc2ccccc2C)cc1 | inactive
23 | Cc1ccc2nc(-c3cccs3)c(Nc3ccccc3)n2c1 | inactive
24 | O=C1CCc2cc(S(=O)(=O)Nc3ccncc3)ccc2N1 | inactive
25 | Cc1ccc(N(C)S(=O)(=O)c2ccc3c(c2)CCC(=O)N3)cc1C | inactive
26 | COc1ccc(S(=O)(=O)Nc2ccc(C)c(C)c2)cc1 | inactive
27 | Cc1ccc(NS(=O)(=O)c2cc3c(cc2F)NC(=O)CC3)cc1Cl | inactive
28 | COc1cccc(Cn2ncc3c4sc(S(C)=O)cc4n(C)c3c2=O)c1 (stereo not given) | inactive
29 | Cc1ccc(NS(=O)(=O)c2cc3c(cc2N2CCC2)NC(=O)CC3)cc1C | inactive
30 | O=S1(=O)N=C(Oc2ccc(Cl)cc2)c2ccccc21 | inactive
31 | COc1cc(F)c(S(=O)(=O)N2CCCN(S(=O)(=O)c3cccc(N)c3)CC2)c(F)c1 | inactive
32 | O=C1CCc2cc(S(=O)(=O)Nc3ccccn3)ccc2N1 | inactive
33 | O=C1CCc2cc([S+](=O)([O-])Nc3ccc(N[S+](=O)([O-])c4ccc5c(c4)CCC(=O)N5)cc3)ccc2N1 | inactive
34 | O=C1CCc2cc(S(=O)(=O)Nc3ccc4ncccc4c3)ccc2N1 | inactive
35 | COc1ccccc1NS(=O)(=O)c1ccc2c(c1)CCC(=O)N2 | inactive
36 | O=C1c2ccccc2C(=O)N1c1cncc2ccccc12 | inactive
37 | CC(=O)N1c2ccc(S(=O)(=O)Nc3ccc(C)c(C)c3)cc2CC1C (stereo not given) | inactive
38 | Cc1c(Cl)cccc1NS(=O)(=O)c1cc2c(cc1F)NC(=O)CC2 | inactive
39 | O=C1c2ccccc2C(=O)N1c1ccccc1O | inactive
40 | Cc1ccc(NS(=O)(=O)c2ccc3c(c2)CCCC(=O)N3)cc1C | inactive
